The whole screen tested about 110,000 compounds, of which about 20 (0.02%) were called active. Not shown: some 2% with an inconclusive outcome. The call rests on the fitted dose curve; in most records, active means well fitted activation curve with a large enough effect; inconclusive means small, poorly fitted or top-dose-only effect; inactive means no such curve, though single readings can be large or run the other way. What follows is part of a selection rich in actives, with near analogues and random picks from the rest.
Experiment: qHTS Assay for Compounds that Induce Erasure of Genomic Imprints;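 further: 0% = negative control wells on the plate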
Conditions: mouse ES Peg3-LacZ reporter, beta-gal luminescence, 40 h; series mostly up to 10.9 µM; activity change, positive = activation: at the top concentration
Excerpt: qHTS Assay for Compounds that Induce Erasure of Genomic Imprints NIH Chemical Genomics Center [NCGC] NIH Molecular Libraries Screening Centers Network [MLSCN] Assay Submitter (PI): JEFFRIES, SEAN, NCGC, University of Cambridge NCGC Peg3 Imprinting Assay Overview Genomic imprinting is the epigenetic process whereby genes are expressed in a parent of origin fashion. […] Unlike some forms of epigenetic silencing that can be overcome by overexpression of transcription factors, genomic imprinting stably represses the expression of one allele despite potentially high levels of expression from the other allele. […] During mouse embryonic day 11.5 imprints are erased in PGCs so that sex specific imprints can be reestablished during gametogenesis. Embryonic germ (EG) cells can be derived from developing PGCs at embryonic day 11.5 and these cells often lack genomic imprints. […] Embryonic stem (ES) cells are a cell type similar to EG cells in phenotype and transcriptional profile, yet ES cells maintain genomic imprints. This similarity between ES and EG cells prompted us to use ES cells to look for factors which could induce imprint erasure. To investigate the stability of genomic imprinting, ES cells were derived from mice with an insertion of a LacZ-Neomycin reporter construct in the Peg3 locus. Peg3 is an imprinted locus where gene expression is restricted to the paternal allele. […] Using LacZ expression we are able to monitor the state of the Peg3 imprint. In order to dissect the mechanisms involved in imprint erasure using a forward chemical genetics approach we developed a cell based phenotype assay using an endogenous silence imprinted locus. This assay utilizes maternally inherited Peg3LacZ-Neo ES cells by monitoring the LacZ expression from the normally silent Peg3 allele. To facilitate screening, high-density feeder-free ES cell culture has been optimized so that ES cells can be grown in 1536 for over four days without feeding or washes. The assay uses a luminescence based read out for LacZ activity and is a homogenous assay optimal for HTS.
NCGC Peg3 Imprinting Assay Protocol Summary ES cell lines were derived from blastocysts taken from Peg3LacZ-Neo x129 matings. Lines were sexed and genotyped for the Peg3LacZ-Neo allele. Female cells carrying the reporter allele were used in this study. Cells were derived on a layer of mouse embryonic fibroblasts and passaged multiple times before switching to feeder free culture. Cells were maintained feeder free on gelatin coated dishes in DMEM/F12 media supplemented with 15% FBS, 2mM L-glutamine, 100 units/ml penicillin, 100ug/ml streptomycin, 0.1mM MEM nonessential amino acids, 1mM sodium pyruvate, 0.1% sodium bicarbonate, 0.1mM 2-Mercaptoethanol, and 400 units/ml leukemia inhibitory factor (LIF) at 37C with 5% CO2. The assay was performed in 1536-well format. A single luminescence read was taken at the end of the assay and the data was normalized by plate to internal negative controls. Maximum efficacy and AC50 values were calculated from dose-response data using the standard Hill equation. 1536 well plates were filled with 0.5ul of 0.1% gelatin per well, spun down and incubated for at least 30 min at 37C. The ES cells were then trypsini Peg3 1536-well assay protocol: (1)Plate 0.5ul/well 0.1% gelatin in white tissue culture treated 1536-well plates, spin and incubate at 37C for at least 30 min. (2)Add 5ul/well (300 cells) of ES cell suspension from freshly trypsinized cells and incubate at 37C, 5% CO2 for 40 hours. (3)Add 5ul/well of freshly prepared BetaGlo solution and incubate at room temperature for 5 minutes. (4)Read luminescence on the ViewLux plate reader. Keywords Genomic Imprinting, Germ Cells, Embryonic Stem Cell, DNA Methylation, Peg3, qHTS, NIH roadmap, NCGC

Activity change, positive = activation, inactive:
COc1cc(OC)c(NC(=O)c2nc(-c3ccncc3)no2)cc1Cl 1.79%
COc1ccccc1CNC(=O)NCc1noc2ccc(C)cc12 -12.8%
Cc1ccccc1C(=O)Nc1sc2c(c1C(=O)N1CCC(C)CC1)CCCC2 -10.6%
CCOC(=O)C1CCCN(C(=O)c2ccc3c(c2)sc2nc(-c4ccc(CC)cc4)cn23)C1 (stereo not drawn) -15.9%
CC1CCC(N2CC(=O)N(CCC3=CCCCC3)C(c3ccc(F)cc3)C2=O)CC1 (stereo not drawn) -12.5%
CCOc1ccc(CCNC(=O)Cn2nc(CC)n3c(cc4sc(CC)cc43)c2=O)cc1OCC 4.59%
Cc1ccc(S(=O)(=O)N(CC(=O)Nc2ccc(Cl)cc2Cl)c2ccccc2C)cc1 -14.6%
Cc1ccn2c(Nc3ccc4c(c3)OCCO4)c(-c3ccc(C)s3)nc2c1 -21.3%
Cc1cccc(C(C)C)c1NC(=O)C(NS(=O)(=O)c1cccc2nsnc12)c1ccccc1 (stereo not drawn) -5.37%
Cc1cc2c(cc1C)C(c1cccc(OC(C)C)c1)CC(=O)N2 (stereo not drawn) -14.4%
CCOc1ccc(CCNC(=O)C2=C(C)C(=O)OC23CCC(C)CC3)cc1OCC (stereo not drawn) 7.79%
CCCn1c(NCc2ccccc2F)nc2ccccc21 -8.61%
CCCCNC(=O)CSc1nc2cc3c(cc2c(=O)n1CCCCCC(=O)NCc1ccc2c(c1)OCO2)OCO3 -3.01%
COc1cc(OC)c(NC(=O)N2CC3CCCN3c3ccccc32)cc1Cl (stereo not drawn) -4.34%
CN1c2ccc(Cl)cc2-c2nc(SCC(=O)Nc3cc(F)ccc3F)ncc2S1(=O)=O -6.64%
Cc1ccc(-n2nc(CO)c(C(=O)NCCc3ccccc3)n2)cc1 -11.8%
Cc1c(Cl)cccc1NC(=O)CCS(=O)(=O)c1ccc2c(c1)oc(=O)n2C -2.77%
Cc1cc(C)cc(Nc2ncnc3onc(-c4ccc(F)cc4)c23)c1 18.6%
Cc1ccc(F)cc1NC(=O)CCSc1nc(-c2ccco2)cc(C(F)(F)F)n1 5.17%
Cc1c(NC(=O)C(C)(C)C)cccc1-c1nc2ccccc2s1 -11.3%
COc1ccc(S(=O)(=O)NCc2cccn2Cc2cccc(C)c2)cc1 -13.3%
CCCNc1ncnc2c1c(-c1ccccc1)cn2-c1ccc(OCC)cc1 -20.1%
COc1cccc(Cn2c(CNS(=O)(=O)c3ccc(Cl)s3)nc3cccnc32)c1 5.91%
CCC(=O)Nc1c(C(=O)N2CCN(c3ccc(F)cc3)CC2)oc2ccccc12 -6.14%
COc1ccc(S(=O)(=O)NCC(c2ccc(N(C)C)cc2)N2CCCC2)cc1 (stereo not drawn) -12.1%
CCOC(=O)c1ccc(-c2ccc(/C=C(\C#N)C(=O)Nc3ccc(OCC)cc3)o2)cc1 -9.53%
Cc1ccc(SCC(=O)Nc2ccc3oc(-c4ccccc4C)nc3c2)cc1 -13.5%
CC(C)Oc1ccc(CNC(=O)C2CCN(c3nc4ccccc4n(C)c3=O)CC2)cc1 -2.14%
O=C(O)c1ccc2c(c1)N(Cc1ccc(F)cc1)C(=O)c1ccccc1S2=O (stereo not drawn) -14.8%
Cc1ccc(S(=O)(=O)N2CCC(Oc3ccc(-n4cnnn4)cc3)CC2)cc1 -8.14%
Cc1c(CNC2CCCCC2)c(C(=O)O)c(C)n1Cc1cccc(Cl)c1 -11%
O=C(Nc1ccc(F)cc1F)c1cnn(-c2ccc(F)cc2)c1-n1cccc1 4.84%
O=C1CC(c2ccc(F)cc2F)c2cc3c(cc2N1)OCO3 (stereo not drawn) -10.5%
C[C@@]12CCC(=O)C=C1CC[C@H]1C2[C@@H](O)C[C@]2(C)[C@@H]1CC[C@@]2(O)C(=O)COC(=O)C1CCCC1 (stereo partly drawn) -4.6%
CCCOc1ccc(NC(=O)CC2C(=O)N(c3ccccc3)C(=O)N2Cc2ccco2)cc1 (stereo not drawn) 14.7%
COc1ccc(CN2C(=O)C(NC(=O)c3cccc(C)c3)(C(F)(F)F)N=C2c2ccccc2)cc1 (stereo not drawn) 9.97%
COc1ccc(CNC(=O)CSCc2nc(-c3ccccc3F)oc2C)cc1 -11%
Cc1ccc(C(=O)Nc2ccc(C(=O)O)cc2)cc1S(=O)(=O)Nc1ccccc1 -5.39%
COc1ccccc1NC(=O)c1cc(C2CC2)nc2c1c(C)nn2-c1ccc(C)cc1 -7.45%
CCN(CCCNC(=O)c1cc2c(=O)n(CC)c3ccccc3c2s1)Cc1ccccc1 -11.1%
O=c1cnc2cnc(Nc3ccccc3)nc2n1Cc1ccc(F)cc1 -5.91% [at 60.7 µM]
COc1ccc(Cl)cc1S(=O)(=O)N1CCC(c2ccncc2)CC1 -15.5%
COc1ccccc1NC(=O)c1oc2ccccc2c1NC(=O)COc1ccccc1OC -14.1%
CC(=O)c1c(C)n(S(=O)(=O)c2ccc(Cl)cc2)c2ccc(NS(=O)(=O)c3ccc(Cl)cc3)cc12 -15.8%
Cc1cc(C)c(-c2n[nH]c3c2C(c2ccccc2F)N(CCO)C3=O)c(O)c1 (stereo not drawn) -12.1%
CN(C)S(=O)(=O)c1ccc(C(=O)N(Cc2cccnc2)c2nc3c(F)cc(F)cc3s2)cc1 -7.79%
Cc1cccc(C(=O)N2c3nc(-c4ccco4)nn3C3(CCCCC3)[C@@H]3CCCC[C@@H]32)c1 -2.39%
CCOc1ccc(NC(=O)c2cn(C3CCCCC3)c(=O)c3c2c2ccccc2n3C)cc1 3.89%
CC1=C(C(=O)Nc2ccccc2Cl)C(c2cccs2)n2ncnc2N1 (stereo not drawn) -9.9%
CCN(c1ccc(Cl)cc1)S(=O)(=O)c1nnc(NC(=O)c2ccco2)s1 -13.6%
COc1ccc(Cl)cc1NC(=O)CSc1nc(-c2cccs2)cc(C(F)(F)F)n1 -13%
COc1ccc(N(CC(=O)NCCc2ccc(Cl)cc2)S(=O)(=O)c2c(C)nn(C)c2C)cc1 15.7%
CCCCN(C)c1nnc(NC(=O)Nc2ccc(Br)c(C)c2)s1 -3.91%
CCOC(=O)c1cnc2c(C)cc(C)cc2c1Nc1ccc(N2CCOCC2)cc1 -14.4%
CCOc1cc(-c2nnc(SCC(=O)NC3CCCC3)nc2-c2ccc(OC)c(OCC)c2)ccc1OC -9.78%
COc1ccc(C(=O)Nc2cccc(C(=O)OCc3cc(=O)n4c5c(sc4n3)CCCC5)c2)cc1 -92.1%
COc1cccc(-c2nc(S(=O)(=O)c3ccc(C)cc3)c(NCc3ccccc3)o2)c1 4.59%
CCSc1nnc2c(n1)OC(c1ccc(OCC(=O)O)cc1)Nc1ccccc1-2 (stereo not drawn) -3.64%
O=c1c(=O)n(Cc2c(F)cccc2Cl)ccn1Cc1ccccc1 -15.9%
Cc1nc2ccn(Cc3cccnc3)c(=O)c2cc1C(=O)N1CCN(c2ccccc2F)CC1 -12.9%
Cc1cc(NS(=O)(=O)c2ccc3oc(=O)c4ncn(C)c4c3c2)ccc1Br 8.33%
COc1ccc(NC(=O)C(=O)NCc2ccco2)cc1 -6.52%
COC(=O)c1ccccc1NC(=O)c1ccc2c(=O)n3c(nc2c1)CCCCC3 -6.07%
COc1ccccc1-n1c(-c2ccc(C)cc2)cn2c3c(=O)n(C)c(=O)n(C)c3nc12 9.66%
Cc1cc(NC(=O)c2cccc(Cl)c2)ccc1-c1cc2ccccc2oc1=O -17.4%
CCc1ccccc1NC(=O)Cn1c(=O)n(CC2CCC(C(=O)NCCc3ccccc3)CC2)c(=O)c2ccccc21 (stereo not drawn) -9.17%
Cc1cccc(CC(=O)Nc2cccc(-c3cn4cccnc4n3)c2)c1 27.8%
Cc1oc2ncn(CC(C)C)c(=O)c2c1C(=O)N1CCN(c2ccccc2F)CC1 19.9%
Cc1ccc(NC(=O)Nc2sc3nc4n(c(=O)c3c2C)CCC(C)CC4)c(Cl)c1 (stereo not drawn) -5.4%
CCC(Sc1nc2n[nH]c(C)c2c(=N)n1-c1ccccc1Cl)C(=O)N(CC)CC (stereo not drawn) -7.79%
Cc1ccc(OCCSc2nc(C)c(Cc3ccccc3)c(=O)[nH]2)cc1 -7.4%
Cc1ccc(CCNC(=O)c2nnc(Cc3cccc(F)c3)o2)cc1 -10%
C#CC(C)(CC)NC(=O)Cn1nnc(-c2ccc(OCc3c(F)cccc3Cl)cc2)n1 (stereo not drawn) -21%
CCc1nn(CC(=O)Nc2cccc(C)c2C)c(=O)c2cc3sccc3n12 6.85%
COCCCNC(=O)c1ccc(NC(=O)c2nsc3ccccc23)cc1 2.98%
CC(=O)[C@H](C(c1ccccc1)N1CCOCC1)N1CCOCC1 (stereo partly drawn) -10.7%
CCOc1ccc(CNC(=O)c2cc(=O)[nH]c3ccc(S(=O)(=O)N4CCCCC4)cc23)cc1 -16.4%
CCOC(=O)c1ccc(NC(=O)CC2C(=O)N(c3ccccc3)C(=O)N2Cc2cccs2)cc1 (stereo not drawn) 7.18%

Source: PubChem BioAssay AID1948 (National Center for Advancing Translational Sciences (NCATS), 2009)
